Data published in PubChem BioAssay (EPA / NIEHS).
Active and inactive are the calls of the source. How the source made its calls: active means hit-call score of the fitted dose curve at least 0.9, where 1 is the maximum; inactive means score below 0.9.

Tests used:
Details in all cases: mRNA level, 48 h; actives raise or lower the signal
[1] = read-out: growth arrest and DNA damage 45 (GADD45G), GADD45G (gene 10912); assay: LTEA_HepaRG_GADD45G: Life Technologies and Expression Analysis (LTEA) Assay for growth arrest and DNA damage 45 (GADD45G) using HepaRG (AID 2283499)
How it was run: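 GADD45G transcript level by qRT-PCR (housekeeping-normalized: ACTB, GAPDH, POLR2A) after 48 h chemical treatment of a single HepaRG lot in serum-free induction medium; eight-point half-log series up to 100 uM in 0.5% DMSO, duplicates, up- or down-regulation scored.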

[2] = read-out: Glutamate-cysteine ligase regulatory (GCLM), GCLM (gene 2730); assay: LTEA_HepaRG_GCLM: Life Technologies and Expression Analysis (LTEA) Assay for Glutamate-cysteine ligase regulatory (GCLM) using HepaRG (AID 2283500)
How it was run: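 In this multiplexed HepaRG gene-expression assay, GCLM mRNA change after 48 h treatment (8 concentrations, max 100 uM) was scored against DMSO by bidirectional curve fitting.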

[3] = read-out: Glutathione S-transferase M3 (GSTM3), GSTM3 (gene 2947); assay: LTEA_HepaRG_GSTM3: Life Technologies and Expression Analysis (LTEA) Assay for Glutathione S-transferase M3 (GSTM3) using HepaRG (AID 2283501)
How it was run: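 GSTM3 transcript levels came from Fluidigm TaqMan qRT-PCR normalized to three housekeeping genes, fitted in both directions against DMSO. HepaRG cultures received chemicals for 48 h in serum-free induction medium (0.5% DMSO), 8 half-log concentrations up to 100 uM, duplicate.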

[4] = read-out: Heat shock 70 kDa protein 1 (HSPA1A), gene 3303; assay: LTEA_HepaRG_HSPA1A: Life Technologies and Expression Analysis (LTEA) Assay for Heat shock 70 kDa protein 1 (HSPA1A) using HepaRG (AID 2283502)
How it was run: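 An oxidative-stress marker readout: HepaRG cells treated 48 h in duplicate with an eight-point series (highest 100 uM) had HSPA1A mRNA quantified by TaqMan qRT-PCR. Activity was fitted in both directions using 0.5% DMSO as baseline.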

[5] = read-out: HGF (gene 3082); assay: LTEA_HepaRG_HGF: Life Technologies and Expression Analysis (LTEA) Assay for Hepatocyte Growth Facto (HGF) using HepaRG (AID 2283505)
How it was run: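 HGF transcript was quantified by TaqMan qRT-PCR against three housekeeping genes after 48 h treatment of HepaRG cells. Exposure ran in duplicate over eight half-log steps topping at 100 uM in 0.5% DMSO vehicle.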

[6] = read-out: Insulin Like Growth Factor 1 (IGF1), IGF1 (gene 3479); assay: LTEA_HepaRG_IGF1: Life Technologies and Expression Analysis (LTEA) Assay for Insulin Like Growth Factor 1 (IGF1) using HepaRG (AID 2283506)
How it was run: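 Endpoint: IGF1 mRNA change by qRT-PCR, housekeeping-normalized, fitted bidirectionally relative to 0.5% DMSO vehicle. Human HepaRG cells were treated 48 h in serum-free induction medium, eight half-log concentrations topping at 100 uM.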

[7] = read-out: Intercellular Adhesion Molecule 1 (ICAM1), ICAM1 (gene 3383); assay: LTEA_HepaRG_ICAM1: Life Technologies and Expression Analysis (LTEA) Assay for Intercellular Adhesion Molecule 1 (ICAM1) using HepaRG (AID 2283507)
How it was run: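 ICAM1 transcript levels measured by qRT-PCR, normalized to three housekeeping genes (ACTB, GAPDH, POLR2A), after 48 h chemical exposure of HepaRG cells. Duplicate eight-point half-log series from 100 uM in 0.5% DMSO; gain or loss fitted against vehicle.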

[8] = read-out: Insulin-like growth factor-binding protein 1 (IGFBP1), IGFBP1 (gene 3484); assay: LTEA_HepaRG_IGFBP1: Life Technologies and Expression Analysis (LTEA) Assay for Insulin-like growth factor-binding protein 1 (IGFBP1) using HepaRG (AID 2283508)
How it was run: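 Read-out is qRT-PCR transcript level normalized to three housekeeping genes, fitted in both directions against 0.5% DMSO. Differentiated HepaRG cells received eight half-log concentrations (top 100 uM) in duplicate for 48 h in serum-free induction medium.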

[9] = read-out: Interleukin 6 (IL6), IL6 (gene 3569); assay: LTEA_HepaRG_IL6: Life Technologies and Expression Analysis (LTEA) Assay for Interleukin 6 (IL6) using HepaRG (AID 2283509)
How it was run: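 Changes in IL6 mRNA, up or down relative to 0.5% DMSO controls, were derived from concentration-response curves in human HepaRG cells treated for 48 h at up to 100 uM, with ACTB, GAPDH and POLR2A as normalizers.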

[10] = read-out: Interleukin 6 Receptor (IL6R), IL6R (gene 3570); assay: LTEA_HepaRG_IL6R: Life Technologies and Expression Analysis (LTEA) Assay for Interleukin 6 Receptor (IL6R) using HepaRG (AID 2283510)
How it was run: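 In this HepaRG screen, test chemicals act on cells for 48 h at up to 100 uM (eight half-log points, duplicate wells). IL6R expression is quantified by qRT-PCR after normalization to ACTB, GAPDH and POLR2A, with DMSO as baseline.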

[11] = read-out: Potassium channel subfamily K member 1 (KCNK1), KCNK1 (gene 3775); assay: LTEA_HepaRG_KCNK1: Life Technologies and Expression Analysis (LTEA) Assay for Potassium channel subfamily K member 1 (KCNK1) using HepaRG (AID 2283511)
How it was run: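 Human HepaRG cultures receive test chemicals for 48 h in 0.5% DMSO, top concentration 100 uM with half-log dilutions. Induction or suppression of KCNK1 mRNA relative to DMSO is derived by bidirectional fitting of qRT-PCR data.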

[12] = read-out: Keratin 19 (KRT19), KRT19 (gene 3880); assay: LTEA_HepaRG_KRT19: Life Technologies and Expression Analysis (LTEA) Assay for Keratin 19 (KRT19) using HepaRG (AID 2283512)
How it was run: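 KRT19 transcript measured by TaqMan qRT-PCR, referenced to three housekeeping genes, after HepaRG cells received test chemicals for 48 h. Eight half-log concentrations, top 100 uM, 0.5% DMSO vehicle; increases and decreases both fitted.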

[13] = read-out: JUN Transcription Factor, JUN (gene 3725); assay: LTEA_HepaRG_JUN: Life Technologies and Expression Analysis (LTEA) Assay for JUN Transcription Factor using HepaRG (AID 2283513)
How it was run: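 Gene-expression endpoint: JUN mRNA (qRT-PCR, normalized to three reference genes) in HepaRG cultures treated 48 h with chemicals, duplicate wells, 100 uM maximum with half-log dilutions; bidirectional fitting relative to 0.5% DMSO.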

[14] = read-out: Lipoprotein lipase (LPL), LPL (gene 4023); assay: LTEA_HepaRG_LPL: Life Technologies and Expression Analysis (LTEA) Assay for Lipoprotein lipase (LPL) using HepaRG (AID 2283515)
How it was run: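 Concentration-response testing used half-log steps from 100 uM in 0.5% DMSO on human HepaRG cells, 48 h, duplicate wells. Phenobarbital 1 mM served as induction control; LPL mRNA was normalized to ACTB, GAPDH, POLR2A.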

[15] = read-out: MicroRNA 122 (MIR122), gene 406906; assay: LTEA_HepaRG_MIR122: Life Technologies and Expression Analysis (LTEA) Assay for MicroRNA 122 (MIR122) using HepaRG (AID 2283516); further: the transcript read is the microRNA miR-122
How it was run: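 Changes in transcript abundance, up or down relative to 0.5% DMSO vehicle, were scored after 48 h chemical treatment of HepaRG cells (maximum 100 uM). Quantification used TaqMan qRT-PCR normalized to housekeeping genes.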

[16] = read-out: matrix metalloproteinase-10 (MMP10), MMP10 (gene 4319); assay: LTEA_HepaRG_MMP10: Life Technologies and Expression Analysis (LTEA) Assay for matrix metalloproteinase-10 (MMP10) using HepaRG (AID 2283517)
How it was run: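 In differentiated HepaRG cultures kept in 0.5% DMSO, test chemicals act for 48 h over an eight-point range with a top dose of 100 uM. Expression is then quantified by TaqMan RT-PCR against ACTB, GAPDH and POLR2A.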

[17] = read-out: MYC, MYC (gene 4609); assay: LTEA_HepaRG_MYC: Life Technologies and Expression Analysis (LTEA) Assay for MYC using HepaRG (AID 2283518)
How it was run: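 MYC transcript changes, up or down relative to 0.5% DMSO, from TaqMan qRT-PCR normalized to three housekeeping genes. Human HepaRG cultures received chemicals for 48 h at eight half-log concentrations up to 100 uM, in duplicate.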

[18] = read-out: Hypoxia-inducible factor 1-alpha (Homo sapiens) (UniProt Q16665); assay: LTEA_HepaRG_HIF1A: Life Technologies and Expression Analysis (LTEA) Assay for Hypoxia-inducible factor 1 (HIF1A) Trancription factor using HepaRG (AID 2283503)
How it was run: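 Gain- or loss-of-signal HIF1A mRNA changes are fitted against a DMSO baseline. HepaRG cultures receive eight concentrations, highest 100 uM, for 48 h in serum-free induction medium with 0.5% DMSO.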

Measured: outcome

Chain of Hypoxia-inducible factor 1-alpha (Homo sapiens) (Q16665 whole entry, looked up): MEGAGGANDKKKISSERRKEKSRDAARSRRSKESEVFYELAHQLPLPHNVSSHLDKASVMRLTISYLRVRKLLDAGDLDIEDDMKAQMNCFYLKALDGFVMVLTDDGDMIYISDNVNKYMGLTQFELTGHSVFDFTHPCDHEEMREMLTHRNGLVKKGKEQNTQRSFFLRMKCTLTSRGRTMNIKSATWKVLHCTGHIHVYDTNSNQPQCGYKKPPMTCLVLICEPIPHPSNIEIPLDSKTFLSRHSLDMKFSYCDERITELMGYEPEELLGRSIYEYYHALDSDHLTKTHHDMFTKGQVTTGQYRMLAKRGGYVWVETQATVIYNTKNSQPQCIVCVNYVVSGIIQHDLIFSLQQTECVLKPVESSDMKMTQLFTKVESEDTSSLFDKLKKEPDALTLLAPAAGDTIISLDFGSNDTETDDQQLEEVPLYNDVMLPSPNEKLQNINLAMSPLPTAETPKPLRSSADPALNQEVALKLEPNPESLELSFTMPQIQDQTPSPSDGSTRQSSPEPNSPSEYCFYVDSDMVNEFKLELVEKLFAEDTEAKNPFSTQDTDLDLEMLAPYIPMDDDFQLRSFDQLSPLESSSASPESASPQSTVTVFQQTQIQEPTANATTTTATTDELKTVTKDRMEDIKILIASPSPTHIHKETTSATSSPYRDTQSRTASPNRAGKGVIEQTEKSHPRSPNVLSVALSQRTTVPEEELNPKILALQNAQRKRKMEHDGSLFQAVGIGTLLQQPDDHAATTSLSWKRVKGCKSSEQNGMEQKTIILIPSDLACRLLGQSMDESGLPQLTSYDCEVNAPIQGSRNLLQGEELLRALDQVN

COC(=O)c1ccc(I)cc1S(=O)(=O)NC(=O)Nc1nc(C)nc(OC)n1
inactive: [1] | [2] | [3] | [4] | [5] | [6] | [7] | [8] | [9] | [10] | [11] | [12] | [13] | [14] | [15] | [16] | [17]

CCCN(CCC)C(=O)SCC
inactive: [1] | [2] | [3] | [4] | [18] | [5] | [6] | [7] | [8] | [9] | [10] | [11] | [12] | [13] | [14] | [16] | [17]

C#CCOC(=O)[C@@H](C)Oc1ccc(Oc2ncc(Cl)cc2F)cc1
inactive: [1] | [2] | [3] | [4] | [18] | [5] | [6] | [7] | [8] | [9] | [10] | [11] | [12] | [13] | [14] | [16] | [17]

CCOC(=O)c1ccc(O)cc1
inactive: [1] | [2] | [3] | [4] | [18] | [5] | [6] | [7] | [8] | [9] | [10] | [11] | [12] | [13] | [14] | [16] | [17]
